Test results: PubChem BioAssay
Active and inactive are the calls of the source.

Assays:
[1] = system: Plasmodium falciparum Sir2 (PF13_0152, Sir2A); test: Plasmodium falciparum Sir2A binding compounds – biochemical, small-molecule microarray, 635 nm fluorescence, primary screen (AID 1098); conditions: fluorescence 635 nm, higher = more signal;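 note: score merges spot fluorescence intensity with its signal-to-noise ratio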
[2] = probe aDKK1 binding to arrayed compounds – biochemical, biotinylated probe, 635/667 nm fluorescence, primary screen (AID 1099); conditions: small-molecule microarray, higher = more signal;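 note: score merges 667nm spot fluorescence with signal to noise across triplicate slides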
[3] = probe aCHRDL2 binding to arrayed compounds – biochemical, biotinylated probe, 635/667 nm fluorescence, primary screen (AID 1100); conditions: small-molecule microarray, higher = more signal
[4] = change in splice reporter luminescence, either direction, cell-based, HEK293, spliceosome inhibition project, primary screen (AID 1101); conditions: HEK293 splicing luciferase reporter, 24 h, higher = more signal, called active from +8 up or from −8 down;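 note: HEK293 cells carrying a splicing-competent luciferase reporter gene; test concentration not given here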
[5] = molecular target: Fibroblast growth factor 10 (Homo sapiens) (UniProt O15520); test: compounds binding fibroblast growth factor 10 – biochemical, small-molecule microarray, 635 nm fluorescence, primary screen (AID 1102); conditions: FGF10 binding, fluorescence 635 nm, higher = more signal
[6] = system: glycogen synthase kinase-3 (GSK3A per assay name; protocol says GSK3B); test: compounds binding glycogen synthase kinase-3 – biochemical, small-molecule microarray, 635 nm fluorescence, GSK3A, primary screen (AID 1103); conditions: fluorescence 635 nm, higher = more signal; note: the record names both GSK3A and GSK3B
[7] = molecular target: Epidermal growth factor receptor (Homo sapiens) (UniProt P00533); test: compounds binding epidermal growth factor receptor – biochemical, small-molecule microarray, 635 nm fluorescence, primary screen (AID 1104); conditions: EGFR binding, higher = more signal;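 note: score merges 667 nm emission intensity with spot signal to noise over triplicate slides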
[8] = molecular target: Follistatin-related protein 3 (Homo sapiens) (UniProt O95633); test: compounds binding follistatin-related protein 3 – biochemical, small-molecule microarray, 635 nm fluorescence, primary screen (AID 1105); conditions: FSTL3 binding, higher = more signal;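 note: score merges emission near 667 nm and signal to noise per printed spot across three slides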
[9] = molecular target: Dickkopf-related protein 1 (Homo sapiens) (UniProt O94907); test: small molecules binding DKK1 protein – biochemical, small-molecule microarray, 635 nm fluorescence scan, primary screen (AID 1106); conditions: higher = more signal;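 note: score merges emission near 667 nm with signal to noise over three replicate slides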
[10] = system: Inhibin beta A chain (activin A); test: small molecules binding activin A – biochemical, small-molecule microarray, 635 nm fluorescence scan, primary screen (AID 1107); conditions: INHBA, higher = more signal;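 note: mouse activin A protein probed at 4.33 µg/mL on printed slides; score merges bound-protein fluorescence near 667 nm with spot signal-to-noise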
[11] = system: Human papillomavirus type 1a protein E7 (residues 44-93); test: small molecules binding HPV E7 44-93 – biochemical, small-molecule microarray, residues 44-93, 635 nm fluorescence, primary screen (AID 1108); conditions: fluorescence 635 nm, higher = more signal;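 note: E7 fragment applied at 1 µg/mL in TBST for 1 h at 4 C; score combines spot fluorescence with its signal to noise ratio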
[12] = hepatitis C replication reporter changes, two-sided – Huh7 cells, luciferase reporter, HCV replication inhibitor project, primary screen (AID 1109); conditions: Huh7 HCV replicon luciferase reporter, 48 h; higher = more signal;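 note: huh7 hepatoma cells harbouring a luciferase neomycin HCV replicon reporter; luciferase luminescence as measure of HCV replicon replication; test concentration not given here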
[13] = molecular target: Left-right determination factor 2 (Homo sapiens) (UniProt O00292); test: small molecules binding LEFTY2 protein – biochemical, small-molecule microarray, 635 nm fluorescence scan, primary screen (AID 1110); conditions: higher = more signal
[14] = molecular target: Calmodulin-1 (Homo sapiens) (UniProt P0DP23); test: small molecules binding calmodulin-1 with EGTA – biochemical, small-molecule microarray, Cy5-labelled CALM1, profiling panel (AID 1111); conditions: Cy5-CALM1 binding fluorescence, higher = more signal;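 note: labelled calmodulin applied in Tris saline Tween buffer holding calcium plus EGTA and DTT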
[15] = molecular target: Calmodulin-1 (Homo sapiens) (UniProt P0DP23); test: small molecules binding Ca-loaded calmodulin-1 – biochemical, small-molecule microarray, Cy5-labelled CALM1, plus calcium, artefact control for SMM control-protein annotation, profiling panel (AID 1112); conditions: Cy5-CALM1 binding fluorescence, higher = more signal;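 note: score merges spot fluorescence with signal to noise from triplicate slides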
[16] = probe aWnt5a binding to arrayed compounds – biochemical, biotinylated probe, 635/667 nm fluorescence, primary screen (AID 1113); conditions: small-molecule microarray, higher = more signal;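 note: score merges 667 nm fluorescence intensity with signal-to-noise per printed feature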
[17] = probe aShh binding to arrayed compounds – biochemical, biotinylated probe, 635/667 nm fluorescence, primary screen (AID 1114); conditions: small-molecule microarray, higher = more signal;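 note: probe is biotin-labelled aShh protein from a stem cell growth factor screen; measures binding of labelled protein to compounds printed on the slide; score merges feature fluorescence at 667 nm with signal-to-noise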
[18] = probe aNog binding to arrayed compounds – biochemical, biotinylated probe, 635/667 nm fluorescence, primary screen (AID 1115); conditions: small-molecule microarray, higher = more signal;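 note: probe is biotinylated aNog protein used at 0.15 µg/mL for 1 h at 4 C; z-score combines 667 nm fluorescence of each spot with its signal to noise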
[19] = molecular target: Torsin-1A-interacting protein 1 (Homo sapiens) (UniProt Q5JTV8); test: compound microarray binding of lysate hLAP1 – cell lysate, small-molecule microarray, COS7 lysate, 635/667 nm fluorescence, primary screen (AID 1116); conditions: 635 nm fluorescence, higher = more signal
[20] = molecular target: Alpha-bungarotoxin (Bungarus multicinctus) (UniProt P60615); test: compounds binding labelled alpha-BTX control protein – biochemical, small-molecule microarray, Alexa647 label, 635/667 nm fluorescence, artefact control for SMM control protein annotation, profiling panel (AID 1117); conditions: alpha-BTX-A647 binding fluorescence, higher = more signal
Sequence of Alpha-bungarotoxin (Bungarus multicinctus) (P60615 whole entry, looked up): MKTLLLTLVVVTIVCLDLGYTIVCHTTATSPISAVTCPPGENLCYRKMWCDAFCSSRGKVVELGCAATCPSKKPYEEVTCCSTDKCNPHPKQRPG

Sequence of Left-right determination factor 2 (Homo sapiens) (O00292 whole entry, looked up): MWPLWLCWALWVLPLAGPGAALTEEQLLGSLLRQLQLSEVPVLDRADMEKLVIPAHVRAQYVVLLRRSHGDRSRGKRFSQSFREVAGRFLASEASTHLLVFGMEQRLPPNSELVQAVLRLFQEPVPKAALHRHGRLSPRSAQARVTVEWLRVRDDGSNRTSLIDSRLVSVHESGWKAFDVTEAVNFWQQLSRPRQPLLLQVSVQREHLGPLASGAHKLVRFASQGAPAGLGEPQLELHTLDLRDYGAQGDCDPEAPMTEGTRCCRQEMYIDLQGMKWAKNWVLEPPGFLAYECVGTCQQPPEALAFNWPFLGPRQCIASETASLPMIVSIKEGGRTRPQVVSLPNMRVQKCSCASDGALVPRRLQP
Sequence of Fibroblast growth factor 10 (Homo sapiens) (O15520 whole entry, looked up): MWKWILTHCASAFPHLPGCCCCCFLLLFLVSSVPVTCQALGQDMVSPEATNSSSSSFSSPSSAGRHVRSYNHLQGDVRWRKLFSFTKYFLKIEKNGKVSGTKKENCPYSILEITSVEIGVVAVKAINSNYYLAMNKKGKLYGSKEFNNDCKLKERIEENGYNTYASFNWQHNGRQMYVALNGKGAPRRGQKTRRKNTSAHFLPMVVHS
Sequence of Dickkopf-related protein 1 (Homo sapiens) (O94907 whole entry, looked up): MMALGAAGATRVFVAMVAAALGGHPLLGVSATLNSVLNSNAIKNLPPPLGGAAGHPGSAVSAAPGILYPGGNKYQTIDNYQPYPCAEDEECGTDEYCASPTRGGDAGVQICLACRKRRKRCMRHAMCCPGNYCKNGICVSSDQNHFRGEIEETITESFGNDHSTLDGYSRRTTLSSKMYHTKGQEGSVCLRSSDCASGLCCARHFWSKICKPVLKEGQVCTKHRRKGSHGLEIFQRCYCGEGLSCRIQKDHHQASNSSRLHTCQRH
Sequence of Follistatin-related protein 3 (Homo sapiens) (O95633 whole entry, looked up): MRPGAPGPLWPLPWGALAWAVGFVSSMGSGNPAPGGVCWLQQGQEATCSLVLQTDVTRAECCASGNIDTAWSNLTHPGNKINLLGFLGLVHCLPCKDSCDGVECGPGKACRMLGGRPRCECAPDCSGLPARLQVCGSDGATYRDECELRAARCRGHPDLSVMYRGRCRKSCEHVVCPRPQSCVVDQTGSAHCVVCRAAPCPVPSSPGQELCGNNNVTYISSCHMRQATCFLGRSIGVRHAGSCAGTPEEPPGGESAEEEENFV
Sequence of Torsin-1A-interacting protein 1 (Homo sapiens) (Q5JTV8 whole entry, looked up): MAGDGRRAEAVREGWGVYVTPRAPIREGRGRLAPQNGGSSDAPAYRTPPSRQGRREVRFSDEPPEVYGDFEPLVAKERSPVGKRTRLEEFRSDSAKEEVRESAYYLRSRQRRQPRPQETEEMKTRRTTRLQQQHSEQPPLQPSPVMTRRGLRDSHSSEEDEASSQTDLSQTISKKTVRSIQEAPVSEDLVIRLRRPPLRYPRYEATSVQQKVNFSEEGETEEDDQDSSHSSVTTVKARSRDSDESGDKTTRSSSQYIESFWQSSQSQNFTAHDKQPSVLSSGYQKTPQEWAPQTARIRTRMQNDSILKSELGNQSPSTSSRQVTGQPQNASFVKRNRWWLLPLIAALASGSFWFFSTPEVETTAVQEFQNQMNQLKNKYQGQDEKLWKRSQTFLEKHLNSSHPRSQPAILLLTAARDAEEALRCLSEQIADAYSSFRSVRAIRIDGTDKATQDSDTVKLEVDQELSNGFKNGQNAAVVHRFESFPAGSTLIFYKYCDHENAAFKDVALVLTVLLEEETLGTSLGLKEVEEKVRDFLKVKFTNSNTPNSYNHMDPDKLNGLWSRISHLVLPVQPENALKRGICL
Sequence of Epidermal growth factor receptor (Homo sapiens) (P00533 whole entry, looked up): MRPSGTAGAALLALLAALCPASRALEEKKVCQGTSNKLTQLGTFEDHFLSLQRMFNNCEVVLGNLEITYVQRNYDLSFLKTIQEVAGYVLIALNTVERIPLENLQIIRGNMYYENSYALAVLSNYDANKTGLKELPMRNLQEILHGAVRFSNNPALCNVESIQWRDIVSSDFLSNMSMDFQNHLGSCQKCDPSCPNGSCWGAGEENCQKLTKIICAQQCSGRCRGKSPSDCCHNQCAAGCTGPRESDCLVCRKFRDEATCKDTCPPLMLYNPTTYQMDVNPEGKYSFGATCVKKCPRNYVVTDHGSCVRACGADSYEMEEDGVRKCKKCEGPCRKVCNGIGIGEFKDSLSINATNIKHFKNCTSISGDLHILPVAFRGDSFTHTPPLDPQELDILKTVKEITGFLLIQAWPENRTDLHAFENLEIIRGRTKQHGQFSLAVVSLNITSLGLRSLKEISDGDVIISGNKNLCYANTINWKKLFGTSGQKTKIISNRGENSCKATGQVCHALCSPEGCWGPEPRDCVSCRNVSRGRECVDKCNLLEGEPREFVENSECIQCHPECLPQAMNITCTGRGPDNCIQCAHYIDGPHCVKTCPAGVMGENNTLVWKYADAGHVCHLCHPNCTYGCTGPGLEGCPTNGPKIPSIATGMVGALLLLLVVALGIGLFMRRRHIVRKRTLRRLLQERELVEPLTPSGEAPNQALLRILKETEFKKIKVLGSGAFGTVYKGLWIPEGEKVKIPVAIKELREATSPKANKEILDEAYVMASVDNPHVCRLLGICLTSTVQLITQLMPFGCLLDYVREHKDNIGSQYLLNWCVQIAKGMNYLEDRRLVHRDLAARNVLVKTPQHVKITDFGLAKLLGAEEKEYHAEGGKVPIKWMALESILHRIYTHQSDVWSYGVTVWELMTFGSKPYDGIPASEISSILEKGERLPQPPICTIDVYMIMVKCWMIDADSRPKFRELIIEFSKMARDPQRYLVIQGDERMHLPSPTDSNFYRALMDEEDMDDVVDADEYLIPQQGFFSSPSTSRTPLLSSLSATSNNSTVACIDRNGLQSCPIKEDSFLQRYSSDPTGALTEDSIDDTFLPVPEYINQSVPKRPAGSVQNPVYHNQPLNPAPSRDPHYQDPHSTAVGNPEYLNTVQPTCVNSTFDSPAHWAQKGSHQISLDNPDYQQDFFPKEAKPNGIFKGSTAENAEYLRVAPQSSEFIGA

Structure (SMILES)	composite z-score [1]	composite z-score [2]	composite z-score [3]	z-score [4]	composite z-score [5]	composite z-score [6]	composite z-score [7]	composite z-score [8]	composite z-score [9]	composite z-score [10]	composite z-score [11]	z-score [12]	composite z-score [13]	composite z-score [14]	composite z-score [15]	composite z-score [16]	composite z-score [17]	composite z-score [18]	composite z-score [19]	composite z-score [20]
COCCOC(=O)N1C(=O)[C@@]2(c3cc(C#Cc4ccc(OC)cc4)ccc31)[C@H](C(=O)Nc1nc3ccccc3s1)[C@H]1C(=O)O[C@H](c3ccccc3)[C@H](c3ccccc3)N1[C@@H]2c1ccc(O)cc1	1.48	0.166	-0.0767	-0.591 (inactive)	1.39	1.29	0.571	1.24	0.875	0.318	1.38	-0.841	0.631	0.876	-0.138	0.0559	0.314	-0.376	0.37	1.34
O=C1O[C@H](c2ccccc2)[C@H](c2ccccc2)N2[C@H]1[C@@H](C(=O)Nc1nc3ccccc3s1)[C@]1(C(=O)Nc3ccc(C#CCCO)cc31)[C@H]2c1ccc(O)cc1	0.915	0.39	0.673	-0.285 (inactive)	0.929	0.88	0.591	0.763	0.198	0.635	1.4	-0.829	0.691	0.628	-0.0808	-0.0519	-0.0035	-0.28	0.799	0.369
Cc1ccc(S[C@]2(C(=O)O)CC(=O)N(Cc3ccccc3Cl)[C@@H]2c2ccc(CO)cc2I)cc1	0.534	1.47	-0.217	-0.565 (inactive)	-0.054	0.202	0.0365	0.653	1.18	0.164	-0.455	-1.77	0.0515	-0.326	-0.952	-0.483	0.209	-1.13	-0.421	-0.338
COCCCNC(=O)[C@@]1(Cc2ccccc2N=[N+]=[N-])COC(c2ccc(OCCCO)cc2)=N1	0.955	0.516	1.17	0.989 (inactive)	0.475	-0.331	-0.027	-0.121	-0.599	1.61	1.44	-0.899	0.185	1.43	0.414	0.0165	0.284	0.747	2	2.18
O=C1N(Cc2ccccc2)c2ccccc2[C@@H]2OC(c3ccc(OCCCO)cc3)=N[C@]12Cc1ccccc1	0.959	0.659	1	-0.0483 (inactive)	0.504	0.852	0.224	0.61	0.0877	1.13	1.45	-2.69	0.0601	1.05	-0.338	0.0037	0.138	0.0705	0.685	0.807
C[C@H]1NC(=O)[C@@]23C(=O)N[C@@H](Cc4ccccc4)C2[C@H](C)[C@@]2(C)O[C@H]2C3/C=C/C/C=C\CNC(=O)[C@H](Cc2ccccc2)NC1=O (stereo not given in full)	1.29	-0.354	-0.427	0.106 (inactive)	0.932	0.138	0.199	1.01	0.689	1.34	0.395	-1.02	0.154	0.15	-0.849	-0.0445	-0.0533	-0.196	-0.285	0.107
COc1ccc([Si](C)(C)[C@@H]2[C@@H](CC(=O)N(CCO)Cc3ccccc3)O[C@]3(C(=O)N(c4ccccc4)c4ccccc43)[C@H]2C)cc1	0.908	-0.262	-0.426	-2.14 (inactive)	0.766	0.629	0.954	1.21	0.95	0.872	1.33	-4.59	0.739	0.545	0.0061	-0.0559	-0.135	-0.495	0.395	0.883
CCOC(=O)C[C@H]1[C@H](OC(=O)c2cc3ccccc3oc2=O)[C@@H](NC(=O)c2ccc(-c3ccccc3)cc2)c2cc(OCCCO)ccc2N1C(=O)c1ccc2ccccc2n1	0.853	-0.183	-0.386	-0.338 (inactive)	0.93	1.01	0.622	1.06	0.45	0.379	1.38	-0.989	0.48	0.0371	-0.455	-0.104	-0.195	-0.253	0.624	0.422
COC(=O)[C@@]1(Cc2ccccc2)[C@H]2c3cc(C(=O)N(C)C)n(CCc4ccc(O)c(OC)c4)c3C[C@H]2CN1C(=O)c1ccccc1	0.0108	1.32	0.379	0.905 (inactive)	0.626	0.652	0.569	0.37	0.358	-0.0861	0.351	-0.261	0.38	0.89	-0.136	0.583	1.49	0.974	0.279	0.19
CC1CC/C=C\[C@H]2OC34C=CCN(c5ccc(Cl)cc5)C(=O)[C@H]3N(CCCCCO)C(=O)[C@]4(C)C2C(=O)O1 (stereo not given in full)	0.925	-0.153	0.648	0.4 (inactive)	-1.04	-0.798	-1.24	-0.888	-1.98	-0.497	-0.826	0.315	-2.19	-0.471	0.432	-0.247	-0.0626	-0.163	-0.614	-1.16
